An excerpt weighted towards active compounds, which were near 3.1% of everything screened.
PMP22 txn: Cell-based coincidence reporter assay to measure PMP22 gene transcription in S16 Pmp22-F2sN cells - Primary screen; S16 Pmp22-F2sN Schwann cells, FLuc/NLuc coincidence luminescence, 24 h; Potency, µM (series often up to 57.5 µM), actives largely listed as inhibitors; 43,000 tested, 2% active; AID 1508649, 2021; active means clear falling dose curves in both reporters; inconclusive means both reporters move, but less clearly or upward; inactive means either reporter flat; the % is the NLuc reporter signal
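S16 Schwann cells carrying FLuc/NLuc coincidence reporter in the Pmp22 3' UTR treated with compound 24 h at 37C; FLuc then NLuc luminescence read sequentially by dual-luciferase reagents.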
SKOV3 invasion: Primary qHTS assay for Inhibitors of ovarian cancer metastasis using an organotypic tumor microenvironment (TME) model | SKOV3ip1-GFP adhesion/invasion on 3D omental model, fluorescence | Potency, µM (titrated, usually from 45.8 µM), most hits filed as inhibitors | 46,000 tested, 0.1% active | AID 1963576, 2024; further: nearly all actives have a fitted effect of over 65% in size
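Adhesion/invasion was scored as fixed GFP-labeled SKOV3ip1 cell counts (488/509 nm), normalized to DMSO and tomatine controls. Cancer cells in serum-free medium, with four compound doses (0.36-46 umol/L), sat 2 hr at RT then 16 hr at 37 C on a 48 hr fibroblast/mesothelial/ECM culture.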
mTORC1 inh: Acumen qHTS Assay for Inhibitors of the mTORC1 Signaling Pathway in MEF (Tsc2-/-, p53-/-) Cells: Sytravon | Tsc2-/- p53-/- MEF, phospho-rpS6 immunofluorescence/PI, 24 h | Potency, µM (titrated, usually from 38.3 µM), hits mostly inhibitors | 44,000 tested, 0.78% active; further: nearly all actives have a fitted effect of over 50% in size
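Immunofluorescence of rpS6 phosphorylation in Tsc2-/-, p53-/- MEFs after 24 h compound exposure, normalized to propidium iodide signal. Activity is expressed as % positive cells, thresholded with 7.5 nM rapamycin.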
p53null 39C tox: qHTS Screen for Compounds that Selectively Target Cancer Cells with p53 Mutations: Cytotoxicity of p53 Null Cells at the Nonpermissive Temperature; 55,000 tested, 0.97% active; Potency, µM (top dose mostly 46.1 µM), usual class: cytotoxic; AID 904, 2007; H1299 p53-null (neo) cells, 39C, ATPlite viability, 24 h; further: nearly all actives have a fitted effect of over 50% in size
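Temperature-shift cytotoxicity format: compound titrations on p53-null or A138V-expressing H1299 cells held 24 hr at 39C, cell ATP then measured, AC50 from Hill model.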
p53null 32C tox: qHTS Screen for Compounds that Selectively Target Cancer Cells with p53 Mutations: Cytotoxicity of p53 Null Cells at the Permissive Temperature. Potency, µM (top dose mostly 46.1 µM), usual class: cytotoxic. 55,000 tested, 0.62% active. H1299-neo p53 null cells, ATP luminescence, 24 h, 32C; further: nearly all actives have a fitted effect of over 55% in size
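Cytotoxicity: H1299-neo (no p53), 32C, 24 h treatment. Concentrations up to 46 uM. Readout cellular ATP, luminescence. Normalization to DMSO basal and tamoxifen 100 uM maximal kill.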
S16 viability: Cell viability qHTS assay in S16 Pmp22-F2sN cells. S16 Pmp22-F2sN Schwann cells (luciferase reporters placed in the Pmp22 gene) viability, CellTiter-Glo, 24 h. Potency, µM (top dose mostly 57.5 µM), usual class: cytotoxic. 43,000 tested, 0.48% active; further: nearly all actives have a fitted effect of over 65% in size
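Rat S16 Schwann reporter line, 24 h treatment with library compounds delivered at 23 nL per well. Cell viability by CellTiter-Glo luminescence.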
NLuc sat counter: Biochemical NLuc saturation counterscreen for small molecule modulators of PMP22 gene expression - Nano-Glo assay; AID 1508638, 2021; Secreted NLuc enzyme (filtered S16 cell medium), Nano-Glo luminescence; 690 tested, 4% active; shares compounds with PMP22 txn; Potency, µM (titrated, usually from 57.5 µM), actives largely listed as inhibitors
NLuc Km ctr: Biochemical coelenterazine-based NLuc counterscreen for small molecule modulators of PMP22 gene expression - Km assay. shares compounds with PMP22 txn. secreted NLuc enzyme, coelenterazine luminescence, Km conditions. Potency, µM (series often up to 57.5 µM), actives largely listed as inhibitors. 690 tested, 5% active. AID 1508639, 2021
FLuc ctr PMP22: Biochemical FLuc counterscreen for small molecule modulators of PMP22 gene expression; shares compounds with PMP22 txn; purified P. pyralis FLuc, luminescence, 10 min; Potency, µM (highest dose often 57.5 µM), most hits filed as inhibitors; 690 tested, under 10 active; AID 1508640, 2021
Target sequence (P08659 whole entry, looked up): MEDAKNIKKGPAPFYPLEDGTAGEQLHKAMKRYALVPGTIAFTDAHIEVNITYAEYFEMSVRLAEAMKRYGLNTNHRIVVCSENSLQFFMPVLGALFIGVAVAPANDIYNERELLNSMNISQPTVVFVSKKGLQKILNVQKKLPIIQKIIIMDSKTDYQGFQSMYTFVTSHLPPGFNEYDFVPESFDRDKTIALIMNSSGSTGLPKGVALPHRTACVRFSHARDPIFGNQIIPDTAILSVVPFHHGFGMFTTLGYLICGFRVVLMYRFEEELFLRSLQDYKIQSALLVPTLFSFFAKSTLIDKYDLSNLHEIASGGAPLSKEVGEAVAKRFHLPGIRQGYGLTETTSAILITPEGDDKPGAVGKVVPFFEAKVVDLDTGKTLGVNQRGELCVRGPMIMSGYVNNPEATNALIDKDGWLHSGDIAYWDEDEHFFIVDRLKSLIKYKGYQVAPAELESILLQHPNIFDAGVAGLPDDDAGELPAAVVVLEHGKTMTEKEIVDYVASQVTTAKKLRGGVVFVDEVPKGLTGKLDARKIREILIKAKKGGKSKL
S16 F2sN tox cnf: Cell viability qHTS assay in S16 Pmp22-F2sN cells - Confirmatory screen. S16 Schwann cells viability, CellTiter-Glo ATP luminescence, 24 h. Potency, µM (highest dose often 57.5 µM), actives largely listed as cytotoxic. 690 tested, 7% active. shares compounds with PMP22 txn
PMP22 txn cnf: Cell-based coincidence reporter assay to measure PMP22 gene transcription in S16 Pmp22-F2sN cells - Confirmatory screen | shares compounds with PMP22 txn | AID 1508646, 2021 | Potency, µM (top dose mostly 57.5 µM), most hits filed as inhibitors | 690 tested, 22% active | S16 Schwann cells Pmp22-F2sN, dual luciferase, 24 h; active means clear falling dose curves in both reporters; inconclusive means both reporters move, but less clearly or upward; inactive means either reporter flat; the % is the FLuc reporter signal
A number is an active result; - = inactive; ? = inconclusive; . = no result given. Unless noted, the call rests on the fitted dose curve; in most records, active means well fitted curve in the direction sought with a large enough effect; inconclusive means small, poorly fitted or top-dose-only effect, or another doubt; inactive means no such curve, though single readings can be large; an effect the other way counts as inactive or inconclusive.

SMILES | PMP22 txn | SKOV3 invasion | mTORC1 inh | p53null 39C tox | p53null 32C tox | S16 viability | NLuc sat counter | NLuc Km ctr | FLuc ctr PMP22 | S16 F2sN tox cnf | PMP22 txn cnf
COc1ccc(-c2oc3c(CC=C(C)C)c(O)cc(O)c3c(=O)c2O)cc1 | . | - | . | . | . | . | . | . | . | . | .
Cc1cc(Nc2cccc(Cl)c2)nc2ccc(NC(=O)Cc3cccc(C(F)(F)F)c3)cc12 | ? | ? | - | ? | - | - | . | . | . | . | .
COc1ccc(C)cc1Nc1c2c(nc3ccccc13)CCC2 | 11µM | - | ? | 16µM | - | - | ? | - | - | - | ?
O=C(Nc1ccccc1C(F)(F)F)N1CCN(c2ccc3nnc(-c4ccc(F)cc4)n3n2)CC1 | 16µM | - | - | - | - | - | - | - | - | - | ?
Cn1c(=O)c2cc(C(=O)NCCCN3CCN(c4ccc(F)cc4)CC3)sc2c2ccccc21 | 19µM | - | - | - | - | - | ? | - | - | 34µM | ?
CCCN(C(=O)c1cc2c(s1)-c1ccccc1OC2)c1ccccc1F | ? | - | - | - | - | - | . | . | . | . | .
CCn1cc(C(=O)NCCc2ccc(OC)c(OC)c2)c(=O)c2cc(S(=O)(=O)N3CCCCCC3)ccc21 | ? | - | - | - | - | ? | ? | ? | - | - | -
CN[C@@H]1C[C@H]2O[C@@](C)([C@H]1OC)n1c3ccccc3c3c4c(c5c6ccccc6n2c5c31)C(=O)N[C@H]4O | . | - | . | . | . | . | . | . | . | . | .
COc1ccc(-c2onc(C)c2C)cc1S(=O)(=O)NCc1ccc(C)o1 | 8.9µM | - | - | - | - | - | - | - | - | - | ?
Cc1cccc(N(C)S(=O)(=O)c2ccc(-c3cc(C)no3)s2)c1 | 7.6µM | - | - | ? | - | - | ? | ? | - | - | ?
CSc1ccc(CCNC(=O)c2c(C)nn(-c3ccc(F)cc3)c2-n2cccc2)cc1 | 15µM | - | - | - | - | - | - | - | - | - | ?
CC(=O)Nc1cccc(-c2nnc(SCC(=O)c3cc([N+](=O)[O-])ccc3Cl)o2)c1 | 14µM | - | ? | ? | - | - | 12µM | 7.7µM | ? | ? | 18µM
O=C(CSc1nc2nccnc2c(=O)n1CCc1c[nH]c2ccccc12)Nc1ccc(F)cc1 | 7µM | - | - | - | - | - | ? | ? | - | - | -
O=C(NCCc1ccccc1)c1ccc(CSc2nc3cccnc3n2Cc2ccc(F)cc2)cc1 | - | - | - | - | - | - | . | . | . | . | .

Source: PubChem
